B2AR arrestin: recruits beta-arrestin to the human beta2-adrenergic receptor. P07550. beta-arrestin recruitment to beta2AR, cell-based reporter. Potency, µM (highest dose often 46.1 µM), actives largely listed as activators. 330,000 compounds, 0.02% hits. AID 492947; note: nearly all actives have a fitted effect of over 65% in size
Target sequence (P07550 whole entry, looked up): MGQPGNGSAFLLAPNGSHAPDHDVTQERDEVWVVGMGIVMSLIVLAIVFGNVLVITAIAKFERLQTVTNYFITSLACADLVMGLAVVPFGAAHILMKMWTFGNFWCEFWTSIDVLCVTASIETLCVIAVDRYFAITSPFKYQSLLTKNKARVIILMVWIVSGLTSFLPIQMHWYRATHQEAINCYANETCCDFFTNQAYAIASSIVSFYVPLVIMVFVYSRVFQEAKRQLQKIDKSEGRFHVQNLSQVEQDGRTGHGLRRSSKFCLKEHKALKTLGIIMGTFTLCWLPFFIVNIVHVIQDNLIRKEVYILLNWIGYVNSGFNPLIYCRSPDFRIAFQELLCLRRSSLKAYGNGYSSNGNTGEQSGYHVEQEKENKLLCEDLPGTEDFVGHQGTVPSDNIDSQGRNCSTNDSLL
Mito fusion act: mitochondrial division inhibition or fusion activation; Potency, µM (titrated, usually from 46.1 µM), actives largely listed as activators; S. cerevisiae fusion-defective mutant growth rescue, CellTiterGlo 48 h; 320,000 compounds, 0.23% hits; note: nearly all actives have a fitted effect of over 45% in size
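Luminescent cell viability in 1536-well qHTS format served as the measure of rescued growth in ts fusion-mutant S. cerevisiae cultured on non-fermentable YPEG for 48 hours at 37C.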
ERG Ets-DNA blk: inhibitors of human ERG Ets domain-DNA interaction | P11308 | fluorescence polarization, His-ERG Ets domain / labelled DNA | Potency, µM (top dose mostly 76.9 µM), usual class: inhibitors | 370,000 compounds, 0.028% hits | AID 624246; active = well fitted inhibition curve with a large enough effect in the polarisation, with a control signal flat; inconclusive = small, poorly fitted or top-dose-only effect, or effect the other way, or a change in a side signal; inactive = no such curve, though single readings can be large or run the other way; the % refers to the polarisation;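 note: polarization taken with two DNA probes labelled with fluorescein and Texas red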
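His-tagged ERG Ets domain (1 uM in the protein solution; 300mM KCl, 50mM Tris-HCl, 1mM EDTA, 1mM DTT, pH 7.5) received compound, then a probe mix of 5 nM fluorescein-DNA and 100nM Texas-615-DNA. Fluorescence polarization was read for both dyes.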
BRCA1 expr up: increases BRCA1 expression; MCF7-BRCA1-FFLuc reporter, luminescence, 48 h; response scale: scaled: vehicle 0%, 10 µM genistein 100%; Potency, µM (titrated, usually from 46.1 µM), hits mostly activators; 380,000 compounds, 1.1% hits; AID 624202; note: nearly all actives have a fitted effect of over 80% in size
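Reporter cells (MCF7, BRCA1 promoter-firefly luciferase) received library compounds across a concentration series for 48 h. End-point luminescence was measured and concentration-effect curves derived after normalization.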
A number is an active result; - = inactive; ? = inconclusive; . = no result given. Compounds with a hit are over-represented: about 1.2% of the library has one in this group of screens. Unless noted, calls come from the whole dose curve; as a rule, active = well fitted curve in the direction sought with a large enough effect; inconclusive = small, poorly fitted or top-dose-only effect, or another doubt; inactive = no such curve, though single readings can be large; an effect the other way counts as inactive or inconclusive.

SMILES	B2AR arrestin	Mito fusion act	ERG Ets-DNA blk	BRCA1 expr up
COC(=O)N/N=C\C=C\c1ccc2c(c1)OCO2	-	-	-	4.5µM
C[n+]1c(/C=C/c2ccc(N)cc2)sc2ccccc21	.	.	.	-
CCOc1ccc(N=C(/C(C(=O)C(=O)N2CCOCC2)=C(/O)c2ccccc2)c2ccccc2)cc1	-	-	-	11µM
OC(c1ccccc1)c1nc(/C=C/c2ccccc2)cs1 (stereo not drawn)	.	.	.	10µM
Cc1ccc(NC(=S)N2CCCCCC2)cc1	-	-	-	13µM
c1ccc(Cc2nnc(-c3ccccc3)o2)cc1	-	-	-	-
Brc1ccc(-c2nnc(Cc3ccccc3)o2)cc1	-	-	-	11.2µM
Cc1c(CCNC=O)cc(C)c2c3c(oc12)CCCC3	.	.	.	10µM
Cc1ccc(Nc2nc(CSc3nnnn3-c3ccccc3)cs2)cc1	.	-	-	-
COc1ccc(CNC(=O)Cc2c(C)c3c(cc(C)c4c(C)coc43)oc2=O)cc1OC	.	.	-	.
O=C(Cc1c(F)cccc1Cl)Nc1nc2ccccc2s1	-	-	-	8.9µM
CCc1ccccc1NC(=O)CCS(=O)(=O)c1cccc2nonc12	.	.	-	.
COC(=O)[C@@H]1CCCN1C(=O)CCc1nnc(CCC2CCCCC2)o1	-	-	-	11µM
CCOc1ccc(NC(=O)Cn2c(=O)n(-c3ccccc3)c(=O)c3ccc(C(=O)NCc4ccc5c(c4)OCO5)cc32)cc1	.	.	-	-
CN(C(=O)c1ccc2c(c1)CCN2S(C)(=O)=O)c1ccccc1	-	-	-	-
CN1C(C(=O)Nc2ncccn2)=C(O)c2ccccc2S1(=O)=O	-	-	-	-
O=C(Cn1cc2c(n1)CCCCC2)NC1CCCCCC1	-	-	-	8.9µM
COc1cc(C(=O)Nc2nc3ccc(S(C)(=O)=O)cc3s2)cc(OC)c1C	-	-	-	-
CCn1c(SCC(=O)c2ccccc2)nnc1-c1cnccn1	-	-	-	10µM
CCn1c(=O)c2sccc2n2c(CCC(=O)Nc3ccc(F)cc3)nnc12	.	.	-	-
COc1ccc(NC(=O)CCNC(=O)c2ccccc2Cl)cc1OC	-	-	-	-
CN1/C(=C\C=C2/SC(=S)NC2=O)C(C)(C)c2ccccc21	-	-	-	-
Cc1ccc(NC(=O)CCCc2ccccc2)nc1	-	-	-	11µM
Cc1ccc(NC(=O)c2nnn(-c3ccc4c(c3)OCCO4)c2N)cc1	-	-	-	5.6µM
O=C1NC(=S)N/C1=C/c1cccc2ccccc12	-	-	-	12.6µM
SMILES	B2AR arrestin	Mito fusion act	ERG Ets-DNA blk	BRCA1 expr up
O=C(Nc1ccc(C(=O)O)cc1)/C(=C\c1ccc2c(c1)OCO2)NC(=O)c1ccc(Br)o1	-	-	-	-
COc1cc(Cl)ccc1OCc1cc(C(=O)N2C[C@H]3CC[C@H]2C3)no1	-	-	-	11.2µM
CCOC(=O)c1oc2cc(C)cc(C)c2c1C	-	-	-	-
Cc1ccc2nc(-c3ccc(N)cc3)sc2c1	-	-	-	-
COC(=O)c1ccc(-c2ccc(Cl)cc2)nc1C	-	-	-	2µM
CCOc1ccc(NC(=O)N2CCN(C(=O)c3ccco3)CC2)cc1	-	-	-	-
CN1CCN(/N=C/c2ccc(OCc3ccccc3)cc2)CC1	-	-	-	7.9µM
COc1ccc(Nc2nc(Nc3ccc(OC)cc3OC)nc(N3CCOCC3)n2)c(OC)c1	.	.	-	.
Cn1cccc1C(=O)C(=O)Nc1ccc(Cl)cc1	-	-	-	4.5µM
N=C1SCC(=O)N1/N=C/c1ccccc1	-	-	28µM	-
CCc1ccc(NC(=O)N2CCCCCC2)cc1	-	-	-	7.1µM
O=C(N/N=C/c1ccc2ccccc2c1)c1ccc(COc2ccc3c(c2)CCC3)o1	-	-	-	2µM
Cc1ccc(C(=O)OCC(=O)N2CCCCCC2)c(O)c1	-	-	-	13µM
COC(=O)c1c(C)[nH]c(C)c1C(=O)c1ccccc1Cc1ccccc1	.	2.9µM	-	-
O=C(NCCc1c[nH]c2ccccc12)c1cnc2n(c1=O)CCS2	-	-	-	-
COc1cccc(-n2c(SCC(=O)Nc3nnc(C)s3)nc3c([nH]c4ccccc43)c2=O)c1	.	.	-	-
CCc1ccc(NC(=S)N2CCCC2)cc1	-	-	-	?
COC(=O)c1c(C)[nH]c(C=O)c1-c1ccccc1	-	-	-	-
CCN1C(=O)/C(=C/C=C2\C=CN(CC)c3ccccc32)SC1=S	-	-	.	6.3µM
Brc1ccc(-c2cn3cccnc3n2)cc1	-	-	-	3.5µM
CCN1C(=O)/C(=C\C=C2/C=CC=CN2CC)SC1=S	-	-	-	?
CCn1cnc2cc(NCc3ccc(Br)cc3)ccc21	-	-	-	4.5µM
CC(=O)O/N=C(\N)c1ccc(-c2csnn2)cc1	-	-	-	11µM
Clc1ccc(-c2nc(N3CCCCC3)nc3ccccc23)cc1	-	35µM	-	-
O=C1c2ccccc2NC(c2ccccc2O)N1c1ccc(F)cc1 (stereo not drawn)	-	-	-	4µM
SMILES	B2AR arrestin	Mito fusion act	ERG Ets-DNA blk	BRCA1 expr up
O=C(Nc1sc2c(c1C(=O)O)CCCC2)c1cccc(Cl)c1	-	-	-	11.2µM
CC(C)(C)c1ccc(OCC(=O)N2CCN(c3ccccn3)CC2)cc1	-	-	-	-
Cn1c(SCC(=O)NCc2cccs2)nnc1-c1cccs1	.	-	-	-
O=C(Nc1ccc(N2CCCC2)c(Cl)c1)c1ccc(Br)o1	-	-	-	3.98µM
C(=Nc1ccc2ccccc2n1)c1ccccn1	.	.	.	-
COc1ccc(CCC(=O)Nc2sccc2C#N)cc1	-	-	-	11µM
O=C(N/N=C/c1ccccc1Cl)c1ccc(F)cc1	-	-	-	?
Cc1ccc(-c2nn(-c3ccccc3)cc2CO)cc1	-	-	-	7.9µM
O=C(NCc1ccc(Cl)cc1)Nc1ccc(F)cc1	-	-	-	-
CCOC(=O)c1cc2c(nc1NC(=S)Nc1ccccc1)CC(C)(C)OC2	-	-	-	-
CCOc1ccccc1C(=O)N(Cc1ccco1)Cc1ccco1	.	.	-	.
Fc1ccc(N2CCN(c3ncnc4c3nc3n4CCCC3)CC2)cc1	.	.	-	-
CC(NC(=O)COC(=O)c1ccco1)C12CC3CC(CC(C3)C1)C2 (stereo not drawn)	.	.	.	-
O=C(CN1CCCCC1)Nc1nc(-c2ccc(F)c(F)c2)cs1	-	-	-	7.08µM
Clc1cccc(C2Nc3cccc4cccc(c34)N2)c1Cl	2.8µM	-	-	-
O=C(NC1CCCCC1)c1c[nH]c2ccc(S(=O)(=O)Nc3ccccc3F)cc2c1=O	.	.	-	.
O=C(Nc1ccc(OCc2cc(=O)n3c4c(sc3n2)CCCC4)cc1)c1ccc(F)cc1	.	.	-	-
